The source of these data is PubChem BioAssay AID1347136 (National Center for Advancing Translational Sciences (NCATS), 2019).

The structures appear in SMILES notation. The list shows a part of the results. Records with an inconclusive call do not appear. Active and inactive are the calls of the source. Calls come from the whole dose curve; as a rule, active = well fitted inhibition curve with a large enough effect; inconclusive = small, poorly fitted or top-dose-only effect; inactive = no such curve, though single readings can be large or run the other way.

The test in a line: qHTS of pediatric cancer cell lines to identify multiple opportunities for drug repurposing: Orthogonal 3D viability screen for SJ-GBM2 cells. The conditions noted are these: SJ-GBM2 3D spheroid viability, PI/Hoechst imaging, 72 h. From the text: Drug repurposing or repositioning has been offered as a strategy for drug development in oncology programs. This approach has special potential for childhood cancers and other rare or orphan diseases, where the expected return on new drug development has been a disincentive to pharmaceuticals. […] In this project we exploit the poly-pharmacology of drugs to discover new indications via phenotypic screening of a panel of 19 well-characterized cell lines derived from solid tumors seen in children and adolescents. The goal is to identify approved drugs with previously unrecognized anticancer properties that has the potential to reveal new mechanisms and biological processes involved in carcinogenesis or drug resistance. We employed a titration-based paradigm (quantitative high-throughput screening or qHTS), where all compounds were tested at multiple concentrations for their effect on cell viability. Concentration-response curves (CRCs) were derived directly from the primary screen, and both potency and efficacy values were used to identify compounds with robust bioactivity profiles. […] These two assays will be used to validate active compounds and assess the correlation of compound's potency in 2D vs 3D cultures on selected cell lines. Assay Submitter: Nathalia J. Martinez, National Center for Advancing Translational Sciences, National Institutes of Health, Rockville, MD, USA; email: natalia.martinez@nih.gov Shen, M et al. Quantitative high-throughput phenotypic screening of pediatric cancer cell lines identifies multiple opportunities for drug repurposing. Oncotarget 2017 Dec 19;9(4):4758-4772. PMID 29435139.
The cells were obtained from University of North Carolina (UNC), Pediatric Preclinical Testing Program (PPT), and Coriell Institute (CI). qHTS viability in 3D culture: Cells were assayed in phenol red-free growth media at a density of 1,000 cells/well, with the exception of Daoy, and SH-N-SH which were assayed at 1,500 cells/ well. Thirty muL of cells were dispensed into 384-well, ULA, round bottom plates (Corning) using a Multidrop dispenser. Plates were spun down at 1,000 rpm for 1 min and incubated at 37 degrees C, 5% CO2, under a humidified atmosphere for either 24 (Daoy) or 48 hours (all other cell lines) to allow spheroid formation. Ninety-two nanoliter of compounds and controls (neutral control DMSO or positive control bortezomib at final concentrations of 0.5 µM) were subsequently transferred via GNF Pintool. Plates were sealed using a breathable seal (Diversified Biotech, Dedham, MA) and incubated for 72 hours at 37 degrees C. Spheroid viability was first determined by high-content imaging using Hoechst 33342 and Propidium Iodide (PI, ThermoFisher Scientific), followed by addition of CellTiter-Glo 3D (Promega). Specifically, 3 µL/well of PBS containing a 1:500 dilution of both dyes was dispensed using Multidrop. Dyes were incubated for 1 hour before imaging using the Celigo Image Cytometer. Then, 20 µl of CellTiter-Glo 3D were added per well. Plates were incubated for 30 min at RT on a VWR microplate shaker (300 rpm) and analyzed for luminescence intensity using a ViewLux High-throughput CCD imager equipped with clear filters. Image analysis was done using the Celigo Tumorsphere 1+2+3 application software as previously described. Briefly, spheroids were first identified using bright-field image segmentation, and then the fluorescent intensities of PI and Hoechst 3342 were obtained using red (EX: 531/40 nm, EM: 629/53 nm) and blue (EX: 377/50 nm, EM: 470/22 nm) filters, respectively. The data were exported to Excel, and the average fluorescent intensities were used to calculate the ratio of PI over Hoechst, which was used to quantify viability. Percent activity based on neutral and positive control bortezomib was derived.
In general terms: Quantitative high-throughput screening tests each substance at several concentrations.
`CC[C@]1(O)C[C@@H]2CN(CCc3c([nH]c4ccccc34)[C@@](C(=O)OC)(c3cc4c(cc3OC)N(C)[C@H]3[C@@](O)(C(=O)OC)[C@H](OC(C)=O)[C@]5(CC)C=CCN6CC[C@]43[C@@H]65)C2)C1`: the Potency was 40.6 nM (active).

In the case of `CC[C@H]1CN2CCc3cc(OC)c(OC)cc3[C@@H]2C[C@@H]1C[C@H]1NCCc2cc(OC)c(OC)cc21`, the Potency was 72.2 nM (active).

Regarding `CC(NCc1ccc2c(c1)nc(NC(=O)c1ccc(-c3cn[nH]c3)s1)n2CC(C)(C)O)C(C)(C)C` (stereo unspecified), the Potency was 162 nM (active).

As to `COc1c(C)c2c(c(O)c1C/C=C(\C)CCC(=O)O)C(=O)OC2`, the Potency is 722 nM (active).

For the molecule `COC(=O)Nc1nc2ccc(Sc3ccccc3)cc2[nH]1`, the Potency was 574 nM (active).

With `CC1(C)O[C@@H]2C[C@@H]3[C@H]4C[C@@H](F)C5=CC(=O)C=C[C@]5(C)[C@@]4(F)[C@@H](O)C[C@]3(C)[C@]2(C(=O)CO)O1`, the Potency was 574 nM (active).
